High-throughput results from PubChem BioAssay.
Six1-Eya2 blk = Six1/Eya2 interaction inhibition | Q15475+O00167 | AlphaScreen GST-Six1/His-Eya2 binding, biochemical; active compounds read low | activity change, % (no concentration beside the values) | actives 0.56% (n = 360,000); in the data active = activity change below about -65%; inconclusive = mostly about -30% to -63%
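Compounds are tested against tagged Six1 and Eya2 proteins bridged by glutathione donor and nickel acceptor beads; after a one-hour incubation at 37 °C without light, AlphaScreen emission is recorded.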
G9a block = G9a (human) methyltransferase inhibition | actives 8.8% (n = 350,000) | G9a H3K9 monomethylation, AlphaScreen, 2 h | Q96KQ7 | Potency, µM (titrated, usually from 102 µM), most hits filed as inhibitors; note: nearly all actives have a fitted effect of over 75% in size
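Quantitative HTS format: methyltransferase activity on a biotin-tagged H3K9 peptide is measured by AlphaScreen, using a rabbit anti-monomethyl-H3K9 antibody with streptavidin donor and anti-IgG acceptor beads. Final levels are 20 nM enzyme, 500 nM peptide, 20 uM SAM; 2 h RT.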
JMJD2A Tudor inh = blocks the human JMJD2A Tudor domain. AlphaScreen JMJD2A-Tudor / H3K4me3 peptide binding. Potency, µM (highest dose often 114 µM), actives largely listed as inhibitors. AID 504339. actives 4.4% (n = 390,000); note: nearly all actives have a fitted effect of over 50% in size
Target sequence (O75164 whole entry, looked up, the tested form may be a part): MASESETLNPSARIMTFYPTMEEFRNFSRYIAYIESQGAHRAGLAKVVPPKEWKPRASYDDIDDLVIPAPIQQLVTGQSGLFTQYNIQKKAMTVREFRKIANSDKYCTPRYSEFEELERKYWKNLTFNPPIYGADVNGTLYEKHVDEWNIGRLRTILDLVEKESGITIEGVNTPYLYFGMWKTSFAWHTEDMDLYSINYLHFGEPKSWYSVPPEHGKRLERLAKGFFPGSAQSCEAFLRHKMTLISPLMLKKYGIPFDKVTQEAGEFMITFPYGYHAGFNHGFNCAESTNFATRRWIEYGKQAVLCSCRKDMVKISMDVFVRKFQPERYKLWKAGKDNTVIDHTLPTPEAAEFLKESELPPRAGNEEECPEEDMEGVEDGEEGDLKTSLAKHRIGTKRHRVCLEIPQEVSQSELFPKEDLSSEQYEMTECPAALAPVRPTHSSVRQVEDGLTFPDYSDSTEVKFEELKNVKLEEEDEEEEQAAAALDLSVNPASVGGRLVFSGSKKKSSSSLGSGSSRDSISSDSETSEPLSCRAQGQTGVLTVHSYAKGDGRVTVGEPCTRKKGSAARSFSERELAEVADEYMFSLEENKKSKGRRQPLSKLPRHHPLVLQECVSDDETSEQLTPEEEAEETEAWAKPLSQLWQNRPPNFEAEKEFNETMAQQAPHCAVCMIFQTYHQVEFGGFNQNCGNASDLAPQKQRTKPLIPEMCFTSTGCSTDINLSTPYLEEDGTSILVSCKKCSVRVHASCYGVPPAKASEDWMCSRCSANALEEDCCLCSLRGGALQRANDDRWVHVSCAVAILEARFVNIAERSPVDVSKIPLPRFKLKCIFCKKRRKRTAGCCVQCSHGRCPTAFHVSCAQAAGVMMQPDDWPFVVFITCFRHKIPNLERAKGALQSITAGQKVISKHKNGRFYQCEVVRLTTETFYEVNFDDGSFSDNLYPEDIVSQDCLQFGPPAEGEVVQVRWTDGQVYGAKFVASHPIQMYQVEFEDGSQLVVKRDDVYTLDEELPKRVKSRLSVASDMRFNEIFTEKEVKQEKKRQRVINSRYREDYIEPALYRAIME
BAZ2B inh = BAZ2B (human) inhibition. Potency, µM (series often up to 114 µM), hits mostly inhibitors. AlphaScreen BAZ2B-H3K14Ac peptide displacement. actives 4.4% (n = 360,000). AID 504333. Q9UIF8; note: nearly all actives have a fitted effect of over 60% in size
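AlphaScreen displacement: compounds (up to 110uM) incubated 30 min at room temperature with a preformed 50 nM BAZ2B/50 nM biotinylated H3K14Ac peptide complex in PBS pH 7.4 with Tween-20. Donor and acceptor beads at 10 ug/mL final added, 20 min light-protected before reading.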
CtBP-E1A inh = blocks the CtBP interaction with E1A; actives 0.49% (n = 340,000); AID 651724; activity change, % (concentration not given with the values); AlphaScreen GST-E1A/His-CtBP binding, 1536-well; active compounds read low; in the data active = activity change below about -65%; inconclusive = mostly about -30% to -63%
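AlphaScreen with 125 nM GST-E1A and 125 nM His-CtBP (5X stocks) in Tris pH 8.0, 300 mM NaCl, BSA, Tween 20, TCEP. Compounds preincubated 2 h at 37 deg C, then glutathione donor/nickel acceptor beads added for 1 h at 37 deg C in dark.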
HP1b chromo inh = inhibitors of HP1-beta chromodomain binding to methylated histone tails. Potency, µM (top dose mostly 114 µM), most hits filed as inhibitors. actives 0.56% (n = 390,000). AID 540317. AlphaScreen HP1-beta / biotin-H3K9me3 peptide binding; note: nearly all actives have a fitted effect of over 70% in size
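Compound inhibition of the preformed complex between 50 nM HP1-beta and 50 nM biotinylated H3K9me3 peptide was read by AlphaScreen. Buffer was PBS pH 7.4 with 0.01% Tween-20. Incubations ran 30 min at room temperature, with 10 ug/mL donor/acceptor beads.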
A number is an active result; - = inactive; ? = inconclusive; . = no result shown; [ ] = remark or other dose. Compounds with a hit are over-represented: about 10% of the library has one in this group of screens. Unless noted, calls come from the whole dose curve; as a rule, active = well fitted inhibition curve with a large enough effect; inconclusive = small, poorly fitted or top-dose-only effect; inactive = no such curve, though single readings can be large or run the other way.

SMILES | Six1-Eya2 blk | G9a block | JMJD2A Tudor inh | BAZ2B inh | CtBP-E1A inh | HP1b chromo inh
COc1ccc(-n2cc(-c3ccc(Br)cc3)[nH]c2=S)cc1 | - | - | - | ? | - | -
NC(=O)N/N=C/c1coc2ccc(O)cc2c1=O | - | . | - | - | - | -
CCOC(=O)c1ccc(-n2c(-c3ccc(C)cc3)c(C)n3c4c(=O)n(C)c(=O)n(C)c4nc23)cc1 | . | - | - | - | . | -
Cc1ccc(Nc2cc(C)nn2-c2nc(C)cc(=O)[nH]2)cc1 | -82 | -[12.7 µM] | ? | - | -81 | -
O=[N+]([O-])c1ccc(N/N=C2\CC3CC=CC23)c([N+](=O)[O-])c1 (stereo not drawn) | -69.1 | 14.1µM | 14.1µM | 3.16µM | - | 14.1µM
Cc1cccc(NC(=O)/C(C#N)=C/c2ccco2)c1 | . | ? | - | - | . | -
O=C(C1COc2ccccc2O1)N(Cc1cccnc1)c1nc2ccc(Cl)cc2s1 (stereo not drawn) | . | - | - | - | . | -
Cc1c(-c2cccc(NC(=O)Nc3ccccc3)c2)nc2ncccn12 | . | - | - | - | . | -
CCOC(=O)C(C)N1C(=O)S/C(=C/c2cc(C)n(-c3ccncc3)c2C)C1=O (stereo not drawn) | - | 50µM | ? | ? | . | -
COC(=O)C1=C(C)NC(=O)/C1=C\c1cc(C)n(-c2ccccc2C)c1C | - | 45µM | 45µM | 45µM | - | -
O=C(COC(=O)c1ccccc1Oc1ccccc1)NCc1ccco1 | - | 44.7µM | 56.2µM | 28.2µM | - | ?
Cc1ccc(NC(=S)N=Nc2c(O)[nH]c3ccccc23)cc1 | - | - | - | . | - | -
CC1CCC(C(C)C)C(OC(=O)COC(=O)c2cc(O)ccc2N)C1 (stereo not drawn) | - | 10µM | ? | ? | - | -
CCc1cc(CNC(=O)CC2C(=O)NCCN2Cc2ccc(-c3ccccc3)cc2)on1 (stereo not drawn) | - | 50µM | - | - | - | -
O=C(NCCOc1ccccc1)c1cc([N+](=O)[O-])ccc1N1CCOCC1 | - | -[12.7 µM] | - | - | - | -
CCc1nnc(NC(=O)CS(=O)(=O)Cc2ccccc2)s1 | - | - | - | - | - | -
CC1CCCCN1C(=O)Cn1cnc2cc([N+](=O)[O-])ccc2c1=O (stereo not drawn) | - | - | 14.1µM | ? | - | -
Cc1ccccc1CNC(=O)C(=O)Nc1nccs1 | - | 12.6µM | - | . | - | -
Cc1cccc(NC(=O)CSCC(=O)Nc2cc(S(=O)(=O)N3CCOCC3)ccc2OC(C)C)c1 | - | - | - | - | - | -
CCOC(=O)c1c(NC(C)=O)c2c3c(sc2n1Cc1nc(-c2ccc(Cl)cc2)oc1C)CCCC3 | . | - | - | - | . | -
CCN(CC)CCNC(=O)c1cn(-c2ccccc2)nc1-c1cccs1 | - | - | - | ? | - | -
COc1ccc2oc(=O)c(C(=O)N3CCN(c4ccc(C)cc4)CC3)cc2c1 | . | - | - | - | . | -
CCOC(=O)c1sc(-c2ccc(Br)cc2)cc1N | - | -[12.7 µM] | - | - | - | -
Cc1c(P(=S)(c2ccccc2)c2ccccc2)c2ccccc2n1C(=O)Cc1ccccc1 | . | . | - | . | . | .
O=C(CSc1nnc(-c2ccccn2)n1Cc1ccco1)c1ccccc1 | - | 40µM | ? | ? | ? | -
SMILES | Six1-Eya2 blk | G9a block | JMJD2A Tudor inh | BAZ2B inh | CtBP-E1A inh | HP1b chromo inh
COc1ccc(S(=O)(=O)n2nc(OC(=O)c3c(-c4ccccc4Cl)noc3C)cc2N)cc1 | -72 | ? | - | - | ? | -
Cc1cn2c(=O)c(S(=O)(=O)N3CCN(c4cc(Cl)ccc4C)CC3)c(C)nc2s1 | . | - | - | - | . | -
CCC(=O)Nc1sc2c(c1C(N)=O)CCC2 | - | - | - | - | - | -
C=CCn1c(-c2oc3nc(-c4ccccc4)cc(-c4ccccc4)c3c2N)n[nH]c1=S | - | 31.6µM | ? | - | - | ?
COc1ccc(C2C(C(=O)/C=C/c3ccco3)=C(O)C(=O)N2CCN2CCOCC2)cc1 (stereo not drawn) | - | ? | - | 79.4µM | - | -
O=[N+]([O-])c1ccc(N/N=C2\CC3CC=CC23)cc1 (stereo not drawn) | - | 44.7µM | ? | ? | - | -
O=c1c2cc3c(nc2ncn1Cc1ccccc1F)CCCC3 | . | - | - | - | . | -
COC(=O)c1cc2sccc2n1Cc1ccc(F)cc1Cl | . | - | - | - | . | -
